Laboratory results: PubChem BioAssay (NCI)
The panel holds about 79,000 compounds, 15% with a hit somewhere; the sample as a whole holds those more often. A number with no mark means an inactive call. Activity calls are given as the source filed them. No stated cut-off is given here; in the data, active means growth inhibition above about 70%; inactive means the rest. Where a SMILES comes first, the peptide text is derived from it. The star is where a group is joined. Bz = O=C(c1ccccc1)*; Bn = c1ccc(C*)cc1; βAla = NCCC(=O)O

What was measured:
[1] = NCI Yeast Anticancer Drug Screen. Data for the rad50 strain (AID 155);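 further: 0% = growth of vehicle-only cultures of the same strain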; details: S. cerevisiae rad50 strain growth inhibition; at 50.0 µM; hits give high values
How it was run: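 Yeast carrying a defined DNA repair defect were exposed to test compounds, and growth was compared with vehicle-treated controls to give percent inhibition.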

[2] = NCI Yeast Anticancer Drug Screen. Data for the mec2-1 strain (AID 157); details: S. cerevisiae mec2-1 strain, at 50.0 µM, hits give high values
How it was run: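 Growth inhibition is read against vehicle-treated controls after compound exposure of the mec2-1 yeast strain, which is defective in DNA damage repair or cell cycle control.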

[3] = NCI Yeast Anticancer Drug Screen. Data for the sgs1 mgt1 strain (AID 161);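 further: 0% = growth of cultures given vehicle only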; details: S. cerevisiae sgs1 mgt1 strain, at 50.0 µM, hits give high values
How it was run: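 This yeast growth screen uses a strain with defined DNA-repair lesions; compound-treated growth is compared with vehicle-treated growth.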

[4] = NCI Yeast Anticancer Drug Screen. Data for the cln2 rad14 strain (AID 165);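 further: 0% = growth equal to vehicle treated cultures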; details: S. cerevisiae cln2 rad14 strain, at 50.0 µM, hits give high values
How it was run: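 Growth inhibition, relative to vehicle-treated controls, is the read-out. The test organism is a yeast strain with defined genetic alterations, cln2 rad14.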

[5] = NCI Yeast Anticancer Drug Screen. Data for the bub3 strain (AID 167); details: S. cerevisiae bub3 mutant strain, at 50.0 µM, hits give high values
How it was run: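 Compounds were applied to a genetically altered yeast strain carrying a cell-cycle control defect. Growth inhibition was scored against vehicle-treated controls.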

[6] = NCI Yeast Anticancer Drug Screen. Data for the mlh1 rad18 strain (AID 175); details: S. cerevisiae mlh1 rad18 strain growth inhibition; at 50.0 µM; hits give high values
How it was run: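 Cells of a genetically altered yeast strain, deficient in DNA damage repair, were treated with compound. Their growth was then compared with that of vehicle-treated cultures to give inhibition.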

Compound | growth inhibition [1] | growth inhibition [2] | growth inhibition [3] | growth inhibition [4] | growth inhibition [5] | growth inhibition [6]
Nc1c(I)cc(C(=O)O)c(O)c1I | 2.45% | -26.6% | -15.3% | 4.65% | -5.75% | -9.15%
NC(=O)n1ccc(CC(O)(C(F)(F)F)C(F)(F)F)n1 | -13.2% | 44% | -2.55% | 55.1% | 2.35% | 22.4%
CN1CCC(C(=O)NNc2ccccc2)CC1 | -12.1% | -13.2% | -3.75% | 7.3% | 0.1% | 4.7%
Oc1ccc(C2=NNC(c3ccc(O)cc3)=NN2)cc1 | 12.7% | 11.9% | 17% | 21.1% | 12.8% | 10.1%
CCN(CC)c1ccccc1-c1ccccc1 | 34.9% | 20.1% | 1.05% | -58.6% | 6.05% | 20.1%
N#CC(C(=N/O)/C(=N\O)C(C#N)c1ccccc1)c1ccccc1 (stereo unspecified) | -3.35% | -11.1% | 2.55% | -4% | -5.75% | 25.1%
CN(C)CCN(C)CCN(C)CCN(C)C | -10.4% | -25.8% | 11.8% | -6.75% | 5.9% | -6.7%
CN(C)c1nc2nccnc2c(=O)[nH]1 | 11.4% | -1.75% | -11.2% | -52.5% | 6.45% | -14.3%
Clc1cc(Cl)c2ccc3c(Cl)cc(Cl)c4ccc1c2c43 | -18.6% | -33.3% | -10.8% | 7.3% | -30.8% | -20.6%
CC(=O)OCC(OC(C)=O)C(OC(C)=O)C(/C=C/N=[N+]([O-])c1ccccc1)OC(C)=O (stereo unspecified) | 49% | 31.5% | 45.5% | 42.6% | 48.6% | 44.9%
O=C1OCC2C(=O)N3Cc4cc5ccccc5nc4C3CC12 (stereo unspecified) | 11.9% | 10.2% | -2.5% | 8.85% | -15.8% | 9.55%
Cc1cccc(NC(=O)Nc2cccc(C)c2)c1 | -3.75% | -2.95% | -2% | -25.9% | -22.1% | -18.2%
c1ccc(-c2ccc(N=NN3CCCC3)cc2)cc1 | 0.75% | -5.6% | 14.3% | 6.4% | -6.15% | 8.1%
OCC1CC1c1ccccc1 (stereo unspecified) | -4.75% | -0.65% | -6.4% | 10.5% | 10.7% | 5.55%
CC1=NN(c2nc(N)nc(CCl)n2)CC1 | 11.1% | 6.35% | 8.15% | 21.9% | 11.5% | -29.2%
COc1ccc(OC(=O)Nc2cccc(C(C)=O)c2)cc1 | 8.35% | 42.3% | 9.9% | 1.8% | 22.1% | 3.15%
O=S(=O)(Nc1ccn(-c2ccccc2)n1)c1ccc(NCc2c3ccccc3nc3cc(Cl)ccc23)cc1 | 17.1% | 21.2% | 15.8% | -24.2% | -13.6% | 23.6%
COC(=O)C(c1ccccc1)S(=O)(=O)c1ccccc1 (stereo unspecified) | -2.75% | -13.3% | 3.6% | -2.75% | -21.4% | -5.5%
COc1c2cc3c(cc2nc2occc12)OCO3 | 1.1% | -5.35% | -9.3% | 2.6% | -11.2% | 5.55%
O=C1NC(=O)C(c2ccsc2)(c2cccs2)N1 (stereo unspecified) | 20.9% | -9.3% | 1% | 14.3% | 5.05% | -1.65%
COc1ccc(CC#N)cc1OC | 6.5% | -8.3% | -5.6% | -54.8% | -31.4% | -5.2%

Compound | growth inhibition [1] | growth inhibition [2] | growth inhibition [3] | growth inhibition [4] | growth inhibition [5] | growth inhibition [6]
Nc1nnc(-c2ccccc2)nn1 | 4.05% | 4% | 12.1% | -1.15% | 6.55% | 9.25%
COC(=O)C(CSCc1ccccc1)NC(=O)C(CSCc1ccccc1)NC(=O)CCNC(=O)c1ccccc1 (stereo unspecified) ({Bz-βAla}-Cys(Bn)-Cys(Bn)-OMe; configuration not given here) | 13.9% | -5.05% | 2.1% | 30.1% | -0.9% | 9.05%
CN1CCN(CCCN2CC(=O)N3Cc4ccccc4CN3C(=O)C2)CC1 | -26.6% | -1.35% | -9.45% | 1% | 5.15% | -3%
COC1CC(OC2CCC3(C)C(=CCC4C3C(OC(C)=O)C(OC(=O)CC(C)C)C3(C)C(C(C)=O)CCC43O)C2)OC(C)C1OC1CC(OC)C(OC2CC(OC)C(OC3OC(C)C(O)C(OC)C3O)C(C)O2)C(C)O1 (stereo unspecified) | 31.3% | 6.55% | 21.4% | 16.9% | -1.9% | -83.5%
CC1(C)OC2COC(c3[nH]nc4c(=O)[nH]c(=O)[nH]c34)C2O1 (stereo unspecified) | 1.1% | -5.65% | -26.9% | -20.8% | -64.3% | -5%
CC1CC=CCC1(C(=O)O)C(=O)O (stereo unspecified) | 0.6% | 10.1% | -10.2% | -2.05% | -21.6% | -24.1%
C=Cc1ccc(C[n+]2cccc(C(N)=O)c2)cc1 | -15.2% | -17% | -2.95% | -1.75% | 17.2% | -35.9%
CC(=O)C(C)C(=O)N1C(=O)N(C)C2(C)N(C)C(=O)NC12C (stereo unspecified) | 2.05% | -45.3% | -24.3% | 8.4% | -5.8% | 7.3%
COC1=C(N)C(=O)c2ccc(-c3ccccn3)nc2C1=O | 89.7% (active) | 92.3% (active) | 86.8% (active) | 89.8% (active) | 81.8% (active) | 92.9% (active)
CCOC(=O)c1c([N+](=O)[O-])cnn1C1OC(COC(C)=O)C(OC(C)=O)C1OC(C)=O (stereo unspecified) | 6.4% | -2% | 4.6% | 15.2% | 7.9% | 6.85%
CCCCCCCCCCCC(=O)NC(=S)Nc1cc(OC)ccc1OC | -17.9% | -7.25% | -2.9% | -47.3% | -3.85% | -0.95%
CCOC(=O)C1CNCCC1=O (stereo unspecified) | -5.25% | -20.9% | -4.15% | -1.4% | -11.2% | -8.95%
CC(C)C(N)(C(=O)O)c1ccccc1 (stereo unspecified) | -19.7% | -20.2% | -51.5% | -73.4% | -14.9% | -24.9%
Oc1cc2c(cc1C(c1ccc(Cl)cc1)N1CCCCC1)OCO2 (stereo unspecified) | 9.65% | -1.6% | 1.25% | -6.4% | 11.1% | 5.75%
CC1CNC(C)(C)O1 (stereo unspecified) | 36.5% | 10.9% | 18.9% | 23.6% | 11.6% | 29.4%
CCOC(=O)c1cccc(Cl)c1C(=O)O | -7.75% | -13.1% | 0.25% | -29.5% | -4.05% | -7.75%
O=C(O)Cc1cccc2nnnn12 | 14.2% | -17.8% | -7.5% | 15.1% | -4.75% | 23.9%
CC(=O)N1C(=O)C(=O)c2ccccc21 | 5.9% | -5.4% | -4.8% | -25% | -1.5% | 23.5%
CCC(SC)C(=O)c1ccccc1 (stereo unspecified) | -7.55% | -11.6% | 0.5% | -12.4% | -33.8% | -12.8%
N#CN(Cc1ccccc1)Cc1ccccc1 | -1.25% | 23.7% | 7.75% | 0.6% | 10.7% | 4%
